Structures are written as SMILES. The source made the active and inactive calls.

Here are results for 9 compounds from PubChem BioAssay.

A short description of this assay: fission yeast growth modulation, primary screen, strain 972, OD600, 24 h, no modulator (AID 1090).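 Further: basal condition with compound alone and no growth modifier present; test concentration not given here.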 Conditions: S. pombe 972 growth, higher = more signal, called active from +8 up or from −8 down.
Regarding `C=CCOC(=O)[C@H]1[C@@H]2C(=O)O[C@@H](c3ccccc3)[C@@H](c3ccccc3)N2[C@@H](c2ccc(OCCOC(=O)[C@H]3C[C@H]4C(=O)N5CCC[C@H]5C(=O)N4[C@H]3c3ccc(O)cc3)cc2)[C@]12C(=O)Nc1ccccc12`, the z-score was 0.998 (inactive).

As to `COCCCN1C(=O)[C@@]2(c3ccc([N+](=O)[O-])cc3)CC(=O)N(C3CCCCC3)[C@@H]2c2ccc(CO)cc21`, the z-score was 0.734 (inactive).

On to `CN(C)CCCCCCNC(=O)[C@@H]1C[C@@H]2C(=O)N[C@@H](CCCCN)C(=O)N2[C@@H]1c1cccc(OCCO)c1`, for which the z-score is -5.83 (inactive).

With `CC(C)c1ccc(NN2C(C(O)C(c3ccccc3)c3ccccc3)C=CC3C(=O)N(c4ccccc4)C(=O)C32)cc1` (centres undefined), the z-score is -0.223 (inactive).

On to `C=C(CCCC)C(=O)CC[C@@H](OC(=O)c1cccnc1)c1ccc(CO)o1`, for which the z-score is 0.115 (inactive).

Regarding `O=C(NCc1ccccc1)[C@@]1(Cc2ccccc2)N=C(c2ccc(OCCCO)cc2)O[C@H]1c1ccccc1`, the z-score is -0.666 (inactive).

Consider `COCCOC(=O)N1C(=O)[C@@]2(c3cc(C#Cc4ccc(OC)cc4)ccc31)[C@H](c1ccccc1OCCO)N1[C@H](c3ccccc3)[C@H](c3ccccc3)OC(=O)[C@H]1[C@@H]2C(=O)N1CCN(c2ncccn2)CC1`, for which the z-score was 1.95 (inactive).

On to `O=C1NC(=O)C2C1C=CC(C(O)Cc1ccccc1)N2Nc1ccc(Cl)cc1Cl` (centres undefined), for which the z-score was -1.51 (inactive).

Consider `CCCCN1CC=CC23O[C@@H]4/C=C\CCC(C)OC(=O)C4[C@H]2C(=O)N(CCCCCO)[C@@H]3C1=O` (some centres undefined), for which the z-score was -0.831 (inactive).
